In PubChem BioAssay (NCI):
This is part of a sample that, as a whole, favours compounds with a hit. Of some 79,000 tested, about 15% had one in any assay. Activity calls are given as the source filed them. Rule as the data show it: active = growth inhibition above about 70%; inactive = the rest.

Experiments:
[1] = NCI Yeast Anticancer Drug Screen. Data for the rad50 strain (AID 155);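 also: 0% = growth of vehicle-only cultures of the same strain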; conditions: S. cerevisiae rad50 strain growth inhibition; at 50.0 µM; stronger effect = higher value
Outline: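 Growth of the mutant yeast was measured after compound exposure and referenced to vehicle-treated cultures.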

[2] = NCI Yeast Anticancer Drug Screen. Data for the mec2-1 strain (AID 157); conditions: S. cerevisiae mec2-1 strain, at 50.0 µM, stronger effect = higher value
Outline: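 Vehicle-treated cultures served as reference for growth inhibition of compound-exposed mec2-1 yeast.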

[3] = NCI Yeast Anticancer Drug Screen. Data for the sgs1 mgt1 strain (AID 161);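 also: 0% = growth of cultures given vehicle only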; conditions: S. cerevisiae sgs1 mgt1 strain, at 50.0 µM, stronger effect = higher value
Outline: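 Read-out: growth inhibition vs vehicle controls. Cells: mutant yeast strain deficient in DNA damage repair.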

[4] = NCI Yeast Anticancer Drug Screen. Data for the cln2 rad14 strain (AID 165);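 also: 0% = growth equal to vehicle treated cultures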; conditions: S. cerevisiae cln2 rad14 strain, at 50.0 µM, stronger effect = higher value
Outline: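 Each compound was tested on cln2 rad14 yeast. Inhibition of growth was calculated against vehicle-exposed controls.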

[5] = NCI Yeast Anticancer Drug Screen. Data for the bub3 strain (AID 167); conditions: S. cerevisiae bub3 mutant strain, at 50.0 µM, stronger effect = higher value
Outline: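 Whole-cell yeast assay. The mutant strain was incubated with compounds, and growth inhibition was determined by comparison with vehicle-treated cells.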

[6] = NCI Yeast Anticancer Drug Screen. Data for the mlh1 rad18 strain (AID 175); conditions: S. cerevisiae mlh1 rad18 strain growth inhibition; at 50.0 µM; stronger effect = higher value
Outline: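 Vehicle-treated cultures served as the reference for growth inhibition in a yeast strain carrying DNA damage repair alterations exposed to each compound.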

Measured: growth inhibition

C=CCNC(=S)Nc1cccc(C(C)OC(=O)NC(C)(C)C)c1 (centres undefined)
inactive: [1] 1.2% | [2] 30.9% | [3] 36.2% | [4] -5.8% | [5] 33.8% | [6] 20.6%

Nc1nc(N)c2ccccc2n1
inactive: [1] -11.3% | [2] 13.8% | [3] -5.2% | [4] -0.5% | [5] -6.9% | [6] -1.7%

O=[N+]([O-])c1ccc(N=Nc2c(O)[nH]c3ccc(Br)cc23)c([N+](=O)[O-])c1
inactive: [1] 9.75% | [2] -21.2% | [3] 2.15% | [4] -23.1% | [5] -20.6% | [6] 5.5%

COc1ccc2c(c1)Cc1cc(N=[N+]([O-])c3ccc4c(c3)Cc3cc(OC)ccc3-4)ccc1-2
inactive: [1] 8.65% | [2] 1.35% | [3] -17.9% | [4] -80% | [5] 47.5% | [6] 9.85%

Cc1ccc(C(=O)N2CCCCC2)cc1N=NN(C)C
inactive: [1] 0.05% | [2] -25.5% | [3] -25.6% | [4] 14.3% | [5] -17.6% | [6] -21.1%

NC(=O)c1csc(NC2OC(CO)C(O)C(O)C2O)n1 (centres undefined)
inactive: [1] 23.1% | [2] -8.8% | [3] 0.05% | [4] 14.8% | [5] -0.25% | [6] -0.05%

CCCCCCSCCO
inactive: [1] -13.2% | [2] -35% | [3] -11.9% | [4] 23.6% | [5] -30.9% | [6] 2.55%

N#C/C(=N\N=C(/C#N)c1ccc(Cl)cc1)c1ccc(Cl)cc1
inactive: [1] -5.8% | [2] -1.85% | [3] -5.5% | [4] -6.4% | [5] -4.25% | [6] -5.15%

CN(C)c1ccc(C2(c3ccc(N(C)C)cc3)NNC(=O)c3ccccc32)cc1
inactive: [1] 17.2% | [2] 7.95% | [3] 9.35% | [4] 12.7% | [5] 21.1% | [6] -0.3%

N#C/C(=C\n1c(=S)[nH]c2ccc([N+](=O)[O-])cc21)c1cccc(Cl)c1
inactive: [1] -25.2% | [2] -13.9% | [3] -34.1% | [4] 3.75% | [5] -2.45% | [6] -11.2%

CCN(CC)CCCC(C)n1c(SC)nc2cc(Cl)ccc21 (centres undefined)
inactive: [1] -11.5% | [2] -32.9% | [3] 9% | [4] -32.6% | [5] 7.2% | [6] -7.7%

NC(CO)C(O)C(O)C(O)CO (centres undefined)
inactive: [1] 6.8% | [2] 4.5% | [3] 3.35% | [4] 6.7% | [5] 2.35% | [6] -0.45%

COC(=O)CC1=NNC(=O)C1
inactive: [1] -11.7% | [2] -15.1% | [3] -14% | [4] -18.1% | [5] -7.35% | [6] -19.8%

OCC(O)COc1ccc(OCc2ccccc2)cc1 (centres undefined)
inactive: [1] 2.65% | [2] -12.1% | [3] -3.4% | [4] -21.5% | [5] -5.05% | [6] -20.3%

[Cl][Bi]([O]c1ccccn1)[O]c1ccccn1
inactive: [1] 9.9% | [2] -1.55% | [3] -13.4% | [4] 17.4% | [5] 28.6% | [6] -25.8%

O=C(O)COc1ccccc1Cl
inactive: [1] 34.6% | [2] 13.3% | [3] 22.5% | [4] 19.8% | [5] 26.1% | [6] 11.8%

N#C/C(=C\c1ccccc1Br)C(=O)c1ccccc1
inactive: [1] 15.2% | [2] 6.15% | [3] -3.35% | [4] 11.4% | [5] -12.8% | [6] -14.3%

CC(CO)(CO)CN1CCCCC1
inactive: [1] -2.25% | [2] 5.2% | [3] -1.85% | [4] -36.5% | [5] -12.4% | [6] 1.8%

Nc1cc(Cl)c(N)c(Cl)c1
inactive: [1] 1.8% | [2] -21.6% | [3] -9.65% | [4] 14.1% | [5] -19.4% | [6] -0.9%

CCN(C(=O)NC(C)(C)C)c1cccc(C)c1
inactive: [1] 3.15% | [2] -1.9% | [3] 0.35% | [4] -19.6% | [5] -0.3% | [6] 5.8%

O=C(O)c1sccc1-c1cccc2ccccc12
inactive: [1] 0.5% | [2] 18.6% | [3] 10.9% | [4] -13.3% | [5] -15.6% | [6] -11.8%

O=C(Cc1ccccc1)NC(CSCc1ccccc1)C(=O)O (centres undefined)
inactive: [1] 9.85% | [2] 19.2% | [3] -15% | [4] -39.1% | [5] 10.8% | [6] 40.2%

CSC1=NC=C(C#N)C2=NC(c3ccccc3)NN12 (centres undefined)
inactive: [1] -0.3% | [2] -5.55% | [3] -6.6% | [4] -14.2% | [5] 2.8% | [6] 7%

CCN(CC)c1ccc(N=Nc2nc(Cl)c(/C=C3\C(=O)c4ccccc4C3=C(C#N)C#N)s2)c(NC(C)=O)c1
inactive: [1] 18% | [2] 5.1% | [3] 14.2% | [4] -38.6% | [5] -12.8% | [6] -17.6%

O=[P+](O)c1cc2c3ccccc3ccc2c2ccccc12
inactive: [1] -34.9% | [2] 11.8% | [3] 32% | [4] -12.3% | [5] 33% | [6] -0.55%

O=C(CNC(=O)c1ccccc1)NCS(=O)(=O)O
inactive: [1] 12.2% | [2] -3.6% | [3] 19% | [4] 14.7% | [5] 19.2% | [6] 11.3%

CCN(CC)CCOC(=O)c1c2nc3c(C(=O)OCCN(CC)CC)ccc(C)c3oc-2c(C)c(=O)c1N
inactive: [2] 35.9% | [3] 42.1% | [4] -5.2% | [5] 61.9% | [6] 36.3%
active: [1] 79.5%

CCO/C=N\c1c(C#N)c(CC#N)nn1C
inactive: [1] -3.55% | [2] -12% | [3] -8.65% | [4] -27.9% | [5] -1.75% | [6] -13.4%

CC(C)(C)SC(=S)SCC(=O)c1cc2ccccc2o1
inactive: [1] 35.7% | [2] 3.5% | [3] 41.4% | [4] 30.1% | [5] 40.8% | [6] 37.9%

CCOC(=O)C(=CNc1ccc(S(N)(=O)=O)cc1)C(=O)OCC
inactive: [1] 13.7% | [2] 7.95% | [3] -31.1% | [4] 5.6% | [5] -14% | [6] -26.2%

C=CCNC(=S)/N=C\c1c(C)[nH]n(-c2ccccc2)c1=O
inactive: [1] -23.8% | [2] -27.2% | [3] -24.6% | [4] -17.6% | [5] -17.6% | [6] -5.7%

Cc1ccc(NC(=O)Oc2ccc3ccccc3c2)cc1NC(=O)Oc1ccc2ccccc2c1
inactive: [1] 1.35% | [2] -19.4% | [3] -4.45% | [4] -86.5% | [5] 4.9% | [6] -1.85%

CC(CO)CCNc1ncnc2c1ncn2CCC(=O)O (centres undefined)
inactive: [1] -8.7% | [2] 6% | [3] -29.9% | [4] -23.5% | [5] 17.2% | [6] -0.95%

OCC1OC(Nc2ccc(F)cc2)C(O)C1O (centres undefined)
inactive: [1] 2.95% | [2] -10.4% | [3] -1.3% | [4] 30.1% | [5] -13.2% | [6] 26.2%

O=C(Nc1ccc(I)cc1)c1ccc([N+](=O)[O-])cc1
inactive: [1] 2.3% | [2] -11.1% | [3] -5.05% | [4] -8.2% | [5] 0.35% | [6] -4.5%

[Cl][Pt+2][Cl].[NH-]C(CO)C([NH-])CO (centres undefined)
inactive: [1] 32.4% | [2] -47.9% | [3] -10.3% | [4] -15.8% | [5] -27.9% | [6] -61.5%

CCSc1nc2ccc(CN3C(=O)c4ccccc4C3=O)cc2s1
inactive: [1] 1.3% | [2] -3.5% | [3] -4.6% | [4] 1.5% | [5] 15.8% | [6] -2.3%

COc1ccc(/C=N/N2CCN(/N=C/c3ccc(OC)c(O)c3)CC2)cc1O
inactive: [1] 22.1% | [2] 4.5% | [3] 15.1% | [4] 28.6% | [5] 1.05% | [6] 9.85%

CC(=O)C1=C2CCC3C(CCC4CC(O)CCC43C)C2CC1 (centres undefined)
inactive: [1] -3.95% | [2] -3.35% | [3] 10.9% | [4] -9.45% | [5] -8% | [6] 11.2%

On1c(-c2ccccc2)c(-c2c(-c3ccccc3)n(O)c3ccccc23)c2ccccc21
inactive: [1] 0% | [2] 6.45% | [3] -4.9% | [4] -24.2% | [5] -7.6% | [6] 15.8%

COC1CC(OC(=O)c2ccccc2)C(OC(=O)c2ccccc2)C(CBr)O1 (centres undefined)
active: [1] 85.3% | [2] 90.2% | [3] 88.6% | [4] 91% | [5] 80.1% | [6] 89.1%

COc1ccc(-c2cc(-c3ccc(C)cc3)n(C3OC(COC(C)=O)C(OC(C)=O)C(OC(C)=O)C3OC(C)=O)c(=S)c2C#N)cc1 (centres undefined)
inactive: [1] -10.6% | [2] -11.2% | [3] -10.3% | [4] 16.9% | [5] -2% | [6] 4.4%

CCOC(=O)Nc1c2ccccc2c(NC(=O)OCC)c2ccccc12
inactive: [1] 30.2% | [2] 8.9% | [3] 1% | [4] 12.8% | [5] 15% | [6] -6%

COc1ccc(C2C(C(=O)NCc3ccccc3)=C(C)NC(C)=C2C(=O)NCc2ccccc2)cc1OC
inactive: [1] -1.8% | [2] -4.5% | [3] -23.6% | [4] 8.4% | [5] 3.35% | [6] 16.9%
